Data from PubChem BioAssay (NCI).
Compounds without any hit were thinned out: in the full panel of roughly 79,000, 15% have a hit. Calls of active or inactive are those of the source. Rule as the data show it: active = growth inhibition above about 70%; inactive = the rest.

Columns and labels:
[1] = NCI Yeast Anticancer Drug Screen. Data for the rad50 strain (AID 155);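 also: 0% = growth of vehicle-only cultures of the same strain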; details: S. cerevisiae rad50 strain growth inhibition, active compounds read high
Method in brief: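 Growth of the mutant yeast was measured after compound exposure and referenced to vehicle-treated cultures.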

[2] = NCI Yeast Anticancer Drug Screen. Data for the mec2-1 strain (AID 157); details: S. cerevisiae mec2-1 strain, active compounds read high
Method in brief: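 mec2-1 yeast strain, carrying an alteration in DNA damage repair or cell cycle control, was exposed to compounds; growth inhibition was measured relative to vehicle-treated controls.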

[3] = NCI Yeast Anticancer Drug Screen. Data for the sgs1 mgt1 strain (AID 161);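 also: 0% = growth of cultures given vehicle only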; details: S. cerevisiae sgs1 mgt1 strain, active compounds read high
Method in brief: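 Compounds are added to genetically altered yeast, and growth is compared with cultures given vehicle alone to give percent inhibition.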

[4] = NCI Yeast Anticancer Drug Screen. Data for the cln2 rad14 strain (AID 165);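 also: 0% = growth equal to vehicle treated cultures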; details: S. cerevisiae cln2 rad14 strain, active compounds read high
Method in brief: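 Yeast carrying cln2 and rad14 alterations (cell cycle control and DNA damage repair) were exposed to compounds. Growth inhibition was measured against vehicle-treated controls.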

[5] = NCI Yeast Anticancer Drug Screen. Data for the bub3 strain (AID 167); details: S. cerevisiae bub3 mutant strain, active compounds read high
Method in brief: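 Whole-cell yeast assay. The mutant strain was incubated with compounds, and growth inhibition was determined by comparison with vehicle-treated cells.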

[6] = NCI Yeast Anticancer Drug Screen. Data for the mlh1 rad18 strain (AID 175); details: S. cerevisiae mlh1 rad18 strain growth inhibition, active compounds read high
Method in brief: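 Growth inhibition of the yeast strain was measured after compound exposure and expressed relative to vehicle-treated controls. The strain carries defined defects in DNA damage repair.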

[7] = at 5.0 µM (retest, dose inferred, filed as 0.5)
[8] = at 50.0 µM (retest, dose inferred, filed as 5.0)

| SMILES | growth inhibition [1, 7] | growth inhibition [1, 8] | growth inhibition ([1]; at 50.0 µM) | growth inhibition [2, 7] | growth inhibition [2, 8] | growth inhibition ([2]; at 50.0 µM) | growth inhibition [3, 7] | growth inhibition [3, 8] | growth inhibition ([3]; at 50.0 µM) | growth inhibition [4, 7] | growth inhibition [4, 8] | growth inhibition ([4]; at 50.0 µM) | growth inhibition [5, 7] | growth inhibition [5, 8] | growth inhibition ([5]; at 50.0 µM) | growth inhibition [6, 7] | growth inhibition [6, 8] | growth inhibition ([6]; at 50.0 µM) |
| --- | --- | --- | --- | --- | --- | --- | --- | --- | --- | --- | --- | --- | --- | --- | --- | --- | --- | --- |
| Cc1ccccc1Oc1ccccc1N | 12% (inactive) | 38% (inactive) | 79.2% (active) | -26% (inactive) | 15% (inactive) | 65.9% (inactive) | -1% (inactive) | 1% (inactive) | 69.8% (inactive) | 9% (inactive) | 34% (inactive) | 78.4% (active) | -16% (inactive) | 10% (inactive) | 58.6% (inactive) | -15% (inactive) | 39% (inactive) | 81.8% (active) |
| O=c1[nH]cnc2nc(I)[nH]c12 | 1% (inactive) | 3% (inactive) | 14.8% (inactive) | -9% (inactive) | -3% (inactive) | 0.05% (inactive) | -5% (inactive) | 5% (inactive) | -0.3% (inactive) | 1% (inactive) | -7% (inactive) | 38.5% (inactive) | -1% (inactive) | -8% (inactive) | 30.1% (inactive) | 7% (inactive) | -5% (inactive) | 6% (inactive) |
| COc1cc(C(=O)OCC(C)C)ccc1O | 3% (inactive) | 33% (inactive) | 15.1% (inactive) | 3% (inactive) | 4% (inactive) | 6.2% (inactive) | 2% (inactive) | 8% (inactive) | 2.8% (inactive) | 2% (inactive) | 14% (inactive) | -16.1% (inactive) | 96% (active) | 98% (active) | 45.3% (inactive) | -5% (inactive) | 13% (inactive) | 3.3% (inactive) |
| N#CSc1ccc2nc(NCO)sc2c1 | 22% (inactive) | 97% (active) | 98.9% (active) | 7% (inactive) | 97% (active) | 99.3% (active) | 18% (inactive) | 98% (active) | 99.3% (active) | -9% (inactive) | 89% (active) | 96% (active) | 12% (inactive) | 97% (active) | 95.4% (active) | 45% (inactive) | 97% (active) | 99.1% (active) |
| O=C(c1ccc(Cl)cc1)C1N=NCC1c1ccccc1 (centres undefined) | 3% (inactive) | 33% (inactive) | -2.2% (inactive) | 9% (inactive) | 52% (inactive) | 22.8% (inactive) | 4% (inactive) | 50% (inactive) | 29.2% (inactive) | 4% (inactive) | 59% (inactive) | 12.8% (inactive) | 4% (inactive) | 85% (active) | 87% (active) | -8% (inactive) | 53% (inactive) | 43% (inactive) |
| CN1CCN(CCCN)CC1 | -8% (inactive) | 8% (inactive) | 3.7% (inactive) | -3% (inactive) | -25% (inactive) | 25.1% (inactive) | -4% (inactive) | -3% (inactive) | -29.9% (inactive) | 4% (inactive) | -4% (inactive) | 29.9% (inactive) | 17% (inactive) | -14% (inactive) | -18% (inactive) | -2% (inactive) | 5% (inactive) | 11.1% (inactive) |
| Cc1ccc(O)c(C(c2cc(C)ccc2O)c2cc([N+](=O)[O-])ccc2O)c1 | 23% (inactive) | 97% (active) | 90.9% (active) | 7% (inactive) | 99% (active) | 93.1% (active) | 17% (inactive) | 99% (active) | 40.5% (inactive) | 17% (inactive) | 99% (active) | 90.8% (active) | 5% (inactive) | 99% (active) | 91.8% (active) | 24% (inactive) | 97% (active) | 91.3% (active) |
| CCOC(=O)C[P+](c1ccc(C)cc1)(c1ccc(C)cc1)c1ccc(C)cc1 | 39% (inactive) | 96% (active) | 96.7% (active) | 17% (inactive) | 94% (active) | 95.6% (active) | 11% (inactive) | 82% (active) | 95.8% (active) | 2% (inactive) | 82% (active) | 89.2% (active) | 21% (inactive) | 88% (active) | 91% (active) | 6% (inactive) | 93% (active) | 93.5% (active) |
| COc1ccc2c(c1)nc1ccc(Cl)cc1[n+]2C | -6% (inactive) | 61% (inactive) | 82.2% (active) | 2% (inactive) | 64% (inactive) | 84.1% (active) | -2% (inactive) | 55% (inactive) | 82.2% (active) | -7% (inactive) | 52% (inactive) | 83.1% (active) | 7% (inactive) | 70% (active) | 92.2% (active) | 6% (inactive) | 66% (inactive) | 89% (active) |
| C1=C([P+](c2ccccc2)(c2ccccc2)c2ccccc2)CCCC1 | 22% (inactive) | 93% (active) | 89.8% (active) | -2% (inactive) | 91% (active) | 92.2% (active) | 13% (inactive) | 84% (active) | 88.5% (active) | 24% (inactive) | 90% (active) | 86.5% (active) | -8% (inactive) | 92% (active) | 87.5% (active) | 14% (inactive) | 91% (active) | 91.9% (active) |
| COc1ccccc1/C=C(\NC(=O)c1ccccc1)c1nc2ccccc2[nH]1 | 42% (inactive) | 96% (active) | 97.8% (active) | 30% (inactive) | 98% (active) | 95% (active) | 38% (inactive) | 99% (active) | 96.4% (active) | 16% (inactive) | 74% (active) | 95% (active) | 3% (inactive) | 88% (active) | 98% (active) | 21% (inactive) | 96% (active) | 96.4% (active) |
| CCCCCCCCCCCCCCCCN(C)c1ccc(S(=O)(=O)O)cc1[N+](=O)[O-] | 43% (inactive) | 67% (inactive) | 85.5% (active) | 37% (inactive) | 71% (active) | 89% (active) | 50% (inactive) | 62% (inactive) | 90.5% (active) | 24% (inactive) | 48% (inactive) | 68.6% (inactive) | 60% (inactive) | 79% (active) | 88.3% (active) | 59% (inactive) | 73% (active) | 80.1% (active) |
| CC(C)=CN(C)C (tested in a mixture with another compound) | -120% (inactive) | 87% (active) | 93.5% (active) | -36% (inactive) | 91% (active) | 96.7% (active) | -42% (inactive) | 89% (active) | 91.7% (active) | -55% (inactive) | 97% (active) | 98.4% (active) | -68% (inactive) | 83% (active) | 91.2% (active) | -113% (inactive) | 95% (active) | 95.8% (active) |
| CC(C)(C)c1ccc(O)c(CN(Cc2c(O)ccc3ccccc23)C2CCCCC2)c1 | 22% (inactive) | 99% (active) | 98% (active) | 17% (inactive) | 98% (active) | 98.2% (active) | 13% (inactive) | 99% (active) | 98% (active) | -12% (inactive) | 97% (active) | 97.7% (active) | -3% (inactive) | 99% (active) | 97.4% (active) | 10% (inactive) | 99% (active) | 98.1% (active) |
| CCOC(=O)CC(=O)/C=C/c1ccncc1 | 1% (inactive) | 5% (inactive) | -19.2% (inactive) | -2% (inactive) | 0% (inactive) | -8.45% (inactive) | -10% (inactive) | -6% (inactive) | -5.25% (inactive) | 3% (inactive) | 1% (inactive) | 68.7% (inactive) | 5% (inactive) | 4% (inactive) | -9.3% (inactive) | 1% (inactive) | 3% (inactive) | 0.7% (inactive) |
| CC(/C=C/c1ccc(Cl)cc1)=N\NC(N)=S | 11% (inactive) | 44% (inactive) | 68.2% (inactive) | -1% (inactive) | 29% (inactive) | 69% (inactive) | 1% (inactive) | 59% (inactive) | 49.4% (inactive) | 12% (inactive) | 32% (inactive) | 47.1% (inactive) | 1% (inactive) | 38% (inactive) | 50% (inactive) | 16% (inactive) | 54% (inactive) | 60.5% (inactive) |
| C/C(=N\NC(=S)N1CCCCCC1)c1cccc2cccnc12 | -3% (inactive) | 14% (inactive) | 94.2% (active) | -5% (inactive) | 44% (inactive) | 83.9% (active) | 7% (inactive) | 30% (inactive) | 97.6% (active) | -19% (inactive) | 2% (inactive) | 94.4% (active) | -4% (inactive) | 26% (inactive) | 87.5% (active) | -9% (inactive) | 22% (inactive) | 86.2% (active) |
| CCN(CC)C(=S)Nc1ccc(Cl)cc1 | -144% (inactive) | 67% (inactive) | 98.5% (active) | -50% (inactive) | 49% (inactive) | 97.7% (active) | -62% (inactive) | 63% (inactive) | 97.1% (active) | -85% (inactive) | 40% (inactive) | 98.5% (active) | -65% (inactive) | 45% (inactive) | 95.2% (active) | -122% (inactive) | 74% (active) | 97.4% (active) |
